PubChem BioAssay (NCI)
About 83,000 compounds went through this panel and 20% of them were active in at least one assay; those are over-represented in the sample as a whole.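 Each cell line was grown in a 96-well plate and treated with one concentration of compound for 48 hours. Values below 10 were considered active.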 Calls of active or inactive are those of the source.

test system: SN12C renal; test: NCI-60 one-dose screen, 48 h (100 = growth as untreated, 0 = no growth, -100 = all killed); conditions: 10 µM
Description: Growth inhibition of the SN12C human tumor cell line is measured as a screen for anti-cancer activity. Cells are grown in 96 well plates and exposed to the test compound for 48 hours. Compounds are tested at a single concentration, which is 10^-5 M for most compounds. The reported endpoint is percent growth (GI% or GIPRCNT), where numbers from 0 - 100% represent growth inhibition, and numbers from -100% - 0 represent cell death. For example, a value of 40 represents 60% growth inhibition. A value of 0 means no net growth occurred over the course of the experiment. A value of -40 indicates 40% of cells at the beginning of the experiment died by the end of the experiment. A value of -100 means all cells are dead at the end of the experiment.
NCI-60 Human Tumor Cell Lines Screen was performed using the standard one-dose NCI protocol, which is described in more detail at https://dtp.cancer.gov/discovery_development/nci-60/default.htm.
Compounds with GIPRCNT values below 10 were considered active. Activity score was based on GIPRCNT using the following formula: […]
Score is 0 for GIPRCNT values of 100 or above, 50 for GIPRCNT values of 0, and 100 for GIPRCNT values of -100.

Row | Compound | growth
1 | O=C(O)CCCCCCCCCCN1C(=O)/C(=C/c2cnc(-c3ccccc3)s2)SC1=S | 30.1% (inactive)
2 | O=C1NC(=NC23CC4CC(CC(C4)C2)C3)N/C1=C\c1ccc2ncoc2c1 | 2.78% (active)
3 | O=c1[nH][nH]c(Nc2ccccc2)c1N=Nc1ccc(F)cc1 | 79.6% (inactive)
4 | Cc1ccc(C(=O)NCCCNc2nc(Nc3ccc(N4CCN(C)CC4)cc3)nc3ccsc23)cc1 | 72.6% (inactive)
5 | COc1ccc(-c2cc(-c3cc(C(=O)c4ccccc4)n4ccc(C)cc34)nc(N)c2C#N)cc1 | 70% (inactive)
6 | CN(CCF)c1ccc(/C=C/C(=O)c2ccc(N)cc2O)cc1 | 76.2% (inactive)
7 | CC(C)(C)Nc1nc2cc(Cl)c(Cl)cc2nc1S(C)(=O)=O | 20.1% (inactive)
8 | CONC[C@]1(C)C=C2C(=O)[C@](C)(O)C3(CC3)C(C)=C2[C@H]1O | -6.45% (active)
9 | COc1ccc2[nH]c(=O)c(CSc3ccc(Nc4nccc(-c5ccc(Cl)cc5)n4)cc3)cc2c1 | 83.7% (inactive)
10 | COc1cccc(-c2ccc(/C=N/NC(=O)c3[nH]c4ccc(Br)cc4c3-c3ccccc3)o2)c1 | 5.67% (active)
11 | N#Cc1ccc(-c2nn(-c3ccc(C(=O)O)cc3)cc2CNc2cc(Cl)cc(Cl)c2)cc1 | 50.9% (inactive)
12 | CN1C(=O)N(C)C2SC(N/N=C/c3ccccc3F)=NC21 (stereo not given) | 71.3% (inactive)
13 | CC(=O)Nc1ccc(-c2cn(-c3cccc(C(=O)Nc4cc(CN5CCOCC5)cc(C(F)(F)F)c4)c3)nn2)cn1 | -93.2% (active)
14 | CN1CCN(Cc2ccc(NC(=O)c3cncc(C#Cc4cnc5ccc(N[C@H]6CCOC6)nn45)c3)cc2C(F)(F)F)CC1 | -93.1% (active)
15 | CC(=O)Nc1ccc(-n2cnc3cc(-c4ccc(O)cc4)ccc32)cc1C | 40.4% (inactive)
16 | COc1cc(NC(=O)CSc2nnc(-c3ccc4nc(-c5ccc(Cl)cc5)[nH]c4c3)o2)cc(OC)c1OC | 70.2% (inactive)
17 | Cc1ccc([N+](=O)[O-])c(C(=O)Nc2ccc(-c3ccc4c(c3)NC(=O)/C4=C\c3ccc[nH]3)cc2)c1 | 60.1% (inactive)
18 | CC(C)Sc1nc(NC2CC2)c(C#N)c(-c2ccccc2)n1 | 77.5% (inactive)
19 | O=C(CNc1nc(-c2ccccc2)cs1)Nc1cccc([N+](=O)[O-])c1 | -77.8% (active)
20 | Cc1ccc(/C=C(\C#N)n2nnc3c(F)cccc32)cc1 | 4.19% (active)

Row | Compound | growth
21 | COc1cc(NC(=O)c2cc(-c3ccc(F)cc3F)ccc2O)cc(OC)c1OC | 18.6% (inactive)
22 | Cc1ccc(-c2ccc(SCC(=O)Nc3ccc(Cl)c(C(F)(F)F)c3)nn2)cc1 | 35.2% (inactive)
23 | NC(=Nc1ccc(OCCCCCCCCn2ccnn2)cc1)c1ccccc1 | 32.3% (inactive)
24 | CO[C@@H]1CSSC1Cn1nc(-c2ccc(Oc3ccccc3)cc2)c2c(N)ncnc21 (stereo not given in full) | 60.6% (inactive)
25 | O=c1[nH]c2ccc(Cl)cc2cc1CSc1ccc(Nc2nccc(-c3ccc4ccccc4c3)n2)cc1 | 62.6% (inactive)
26 | O=C(N=Nc1c(O)[nH]c2ccc(Br)cc12)c1ccc2nc(-c3ccccc3)[nH]c2c1 | -94.4% (active)
27 | CC1(C)[C@@H](NCO)CC[C@]2(C)[C@H]3C(=O)C=C4[C@@H]5C[C@](C)(CO)CC[C@]5(C)CC[C@@]4(C)[C@]3(C)CC[C@@H]12 | 72% (inactive)
28 | COc1ccc2ncc(C#Cc3cncc(C(=O)Nc4ccc(CN5CCN(C)CC5)c(C(F)(F)F)c4)c3)n2n1 | -93.5% (active)
29 | CCCCCCCCCCCCCCCCCCCC(=O)NCCc1c[nH]c2ccc(OC(=O)CCCC(=O)OCCOOCCOOCCOOCCOOCCOOCCOOCCOOCCOOCCOOCCOOCCOOCCOC)cc12 | 17.4% (inactive)
30 | CCCCCCCCCCCCCCCCCCCC(=O)NCCc1c[nH]c2ccc(O)cc12 | 84.9% (inactive)
31 | COc1ccc(N(C)c2cc(C#N)nc3ccccc23)cc1N | 5.85% (active)
32 | COc1ccc(-c2nc(Nc3ccccc3S(N)(=O)=O)c3ccccc3n2)cc1 | 26.3% (inactive)
33 | CNC(=O)c1cc(-c2ccc(NC(=O)Nc3ccc(C)cc3)cc2)nc2cccnc12 | 101% (inactive)
34 | COc1ccc(Nc2nc(N)n(Cc3cccc(Br)c3)n2)cc1 | 14.7% (inactive)
35 | COc1cnc2c(c1)C(=O)c1c-2n(CCCNCCO)c(=O)c2cc(OC)c(OC)cc12 | 18.4% (inactive)
36 | Cc1ccc(/C=C/C(=O)c2ccc(S(=O)(=O)NCCNc3nc(Nc4ccc(F)cc4)nc(N(C)C)n3)cc2)cc1 | -83.9% (active)
37 | CC(=O)NNc1ccc2nnc(-c3ccc(Br)cc3)n2n1 | 105% (inactive)
38 | CC1(C)CC[C@]2(C(=O)NCCCNCCCCNCCCN)CC[C@]3(C)C(=CC[C@@H]4[C@@]5(C)Cc6c([nH]c7ccccc67)C(C)(C)[C@@H]5CC[C@]43C)[C@H]2C1 | 91.4% (inactive)
39 | C=C1CCC2C3(C)COC(c4cc(F)cc(F)c4)OC3CCC2(C)C1C/C=C1/C(=O)OCC1O (stereo not given) | -31.6% (active)
40 | Cc1ccc(-c2nc3ccc(C(=O)N=Nc4c(O)[nH]c5ccc([N+](=O)[O-])cc45)cc3[nH]2)cc1 | 48.8% (inactive)
